# Measurements from the supplement of paper PMC10681739.
# How the values were obtained:
# ETS1 [1] = molecular target: T1, ETS1 (UniProt P14921); experiment: ETS1 binding intensity (PBM fluorescence), ETS1 alone (arbitrary fluorescence units); higher = stronger binding; conditions: ETS1 concentration 1 nM; RUNX1 concentration 0 nM
# T1 sequence: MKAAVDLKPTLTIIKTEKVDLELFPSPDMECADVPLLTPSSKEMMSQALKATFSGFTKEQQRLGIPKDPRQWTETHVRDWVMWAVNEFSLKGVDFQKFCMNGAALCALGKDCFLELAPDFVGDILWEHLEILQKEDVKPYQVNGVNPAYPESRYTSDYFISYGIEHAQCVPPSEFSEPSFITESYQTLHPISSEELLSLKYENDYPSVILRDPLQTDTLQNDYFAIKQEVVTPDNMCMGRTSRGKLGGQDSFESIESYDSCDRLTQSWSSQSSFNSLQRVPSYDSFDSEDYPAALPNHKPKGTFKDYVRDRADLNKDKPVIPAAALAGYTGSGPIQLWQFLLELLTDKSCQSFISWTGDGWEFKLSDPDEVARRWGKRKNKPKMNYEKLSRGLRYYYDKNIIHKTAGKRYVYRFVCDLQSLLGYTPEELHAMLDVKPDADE
# ETS1 [2] = molecular target: T1, ETS1; experiment: ETS1 binding intensity (PBM fluorescence) in presence of RUNX1, normalised to ETS1-only experiment (arbitrary fluorescence units); higher = stronger binding; conditions: ETS1 concentration 1 nM; RUNX1 concentration 25 nM
Sequence,ETS1 binding intensity (ETS1 [1]),ETS1 binding intensity (ETS1 [2])
CGAGCTATTTACTTCCTGCGGGTGCACAGGCTGTGA,654,475
AGAACAGGATGTTCTGAGTACAGCATGAACCTCAAA,1280,1210
GTAAAAGGAAGTAAAGGCTTGGCCGGGCGCGGTGGC,569,411
AGCGGTGTTTCAGGATGTGAGGGCCCGCAGGAGCCG,666,837
AGCTGCGGAGCATCCGCTGCGGTCCTCGCCGAGACC,450,453
TTTACGGGATGTAGGCGGCGGCGGCGGTAGTGGTAG,701,771
GGCCGGAAAGGGTCTTGAGAGGAGGTGGTTGCCTTA,633,519
AATGTAGGAAATTCCACTGCATAATTTGTGGTAGTG,478,539
CCCGGACCGTTTCCGTGCTGTGGTCCCGGGTTCTGG,443,412
ACAGATGGTCCGGAACTTCAGAAAACCACTCATTGT,583,592
TCACCCTCTCACTTCCTGCGGGTCCCAGGCTCAGGC,896,790
CCATTCCCGGGCTTCCGCGGTGTCCCCACCCCCTAA,673,652
CAAGAATGAGAAAGGAAGCTGGCGGTTGGGCAGGTG,890,1260
ATGACTCATTTCCTCACTCTCTACTCCCACAGAACC,606,464
ACAGTTTCCTTGCTGTGATGTCAGCCCCCGCCGCAG,709,682
AAGGACCGACCCGTTTTCCGCCCGCAGCGGAGCTTG,439,457
TGGGGGCGGAAGCCTAAACCCCTCCCGCAGCCAGTC,625,627
CCGAAGAGGAAGCTCCACAGGACCTCCGCGGTCAGC,397,1000
